Reference: PubChem BioAssay (NCATS)
Results filed as inconclusive are left out. Unmarked numbers belong to inactive results. Active and inactive are the calls of the source. The call rests on the fitted dose curve; in most records, active means well fitted cell-killing curve with a large enough effect; inconclusive means small, poorly fitted or top-dose-only effect, or effect the other way; inactive means no such curve, though single readings can be large or run the other way.

Test: Quantitative High-Throughput drug screen in 47 multiple myeloma cell lines against the NCATS MIPE library collection: XG6_PLB cell viability assay (AID 1919865); further: nearly all actives have a fitted effect of over 40% in size;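 on viability (% of control): 100% = DMSO-only wells and 0% = media-only wells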
Conditions: XG6 myeloma viability, CellTiter-Glo ATP luminescence, 48 h; series mostly up to 45.8 µM; viability (% of control): at the top concentration
Procedure, shortened: (§1)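 qHTS format: cells plated (500/well), pin-dosed with MIPE 4.0 compounds, kept 48 h at 37 °C. Readout was CellTiter-Glo luminescence, median RLU.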
Potency means the concentration at half of the fitted maximal effect.

SMILES	viability (% of control) [%]	Potency
CC(=O)OCC1=C(C(=O)O)N2C(=O)[C@@H](N)[C@@H]2SC1	123	–
CCOC(=O)c1c(C(C#N)=CN)c2ccc(Cl)c(Cl)c2n1C	95.2	–
COC1=C[C@@H]2[C@@H]3Cc4ccc(OC)c(O)c4[C@]2(CCN3C)CC1=O	–	1.18 µM (active)
CC(C)[C@H]1C(=O)N[C@H](CO)Cc2c[nH]c3cccc(c23)N1C	–	0.0935 µM (active)
COc1cc([C@@H]2c3cc4c(cc3[C@@H](O)C3COC(=O)C32)OCO4)cc(OC)c1O (stereo not given in full)	–	0.0148 µM (active)
CC(=O)O[C@@]12CO[C@H]1C[C@H](O)[C@@]1(C)C(=O)[C@H](O)C3=C(C)[C@@H](O)C[C@@](O)([C@@H](OC(=O)c4ccccc4)[C@@H]21)C3(C)C	–	0.418 µM (active)
C=C[C@@H]1CN2CCC1C[C@@H]2[C@@H](O)c1ccnc2ccccc12 (stereo not given in full)	–	18.7 µM (active)
O=C(NCC1CCOCC1)c1cnc(Nc2ccc(Cl)cc2Cl)nc1C(F)(F)F	–	6.62 µM (active)
Cc1ccccc1-n1c(Cn2cnc3c(N)ncnc32)nc2cccc(C)c2c1=O	–	0.469 µM (active)
O=C1CCC[C@@H]2[C@H]3CCCN4CCC[C@@H](CN12)[C@@H]34	98.8	–
CC(C)N[C@@H]1CCn2c(=O)[nH]c3cccc(c32)[C@@H]1O	–	2.35 µM (active)
COc1ccc(N(C(=O)Oc2c(C)cccc2C)c2ccnc(Nc3ccc(N4CCN(C)CC4)cc3)n2)c(OC)c1	–	0.332 µM (active)
C[C@]12Cc3cn[nH]c3C[C@@H]1CC[C@@H]1[C@H]2CC[C@@]2(C)[C@H]1CC[C@]2(C)O	101	–
CCNC(=O)CC1N=C(c2ccc(Cl)cc2)c2cc(OC)ccc2-n2c(C)nnc21 (stereo not given)	–	4.69 µM (active)
O=C(N[C@@H](COc1ccc2[nH]c(=O)[nH]c2c1)c1ccccc1)c1cccn(Cc2ccc(F)c(F)c2)c1=O	–	18.7 µM (active)
C[C@]12CC[C@H]3[C@@H](CCC4=CC(=O)CC[C@@]43C)[C@H]1CC[C@H]2O	96.2	–
Cc1ccccc1-n1c(Cn2ncc3c(N)ncnc32)nc2cccc(C)c2c1=O	–	0.0418 µM (active)
O=S(=O)(CC1CS1)c1ccc(Oc2ccccc2)cc1 (stereo not given)	–	13.2 µM (active)
C=CCON=C(C[C@H]1O[C@@H]2O[C@]3(C)CC[C@@H]4[C@H](C)CC[C@@H]([C@H]1C)[C@@]24OO3)[C@H]1O[C@@H]2O[C@]3(C)CC[C@H]4[C@H](C)CC[C@@H]([C@@H]1C)[C@@]24OO3	–	0.264 µM (active)
c1cc2c(cc1[C@H]1OC[C@H]3[C@H]1CO[C@H]3c1ccc3c(c1)OCO3)OCO2	–	26.4 µM (active)
CC(C)(O)C(=O)Nc1ccc([N+](=O)[O-])c(C(F)(F)F)c1	–	3.32 µM (active)
Clc1ccccc1C(c1ccccc1)(c1ccccc1)n1cccn1	132	–
COc1ccc(C(=O)c2c(C)n(CCN3CCOCC3)c3cc(I)ccc23)cc1	–	10.5 µM (active)
N#C[C@H](O[C@@H]1O[C@H](CO[C@@H]2O[C@H](CO)[C@H](O)[C@H](O)[C@H]2O)[C@H](O)[C@H](O)[C@H]1O)c1ccccc1	–	18.7 µM (active)
CCOP(=O)(OCC)C(C)NC(=O)N(CCCl)N=O (stereo not given)	106	–
COC[C@H]1OC(=O)c2coc3c2[C@@]1(C)C1=C(C3=O)[C@@H]2CC[C@H](O)[C@@]2(C)C[C@@H]1OC(C)=O	–	4.18 µM (active)

Test: Quantitative High-Throughput drug screen in 47 multiple myeloma cell lines against the NCATS MIPE library collection: XG1_PLB cell viability assay (AID 1919866); further: nearly all actives have a fitted effect of over 35% in size
Conditions: CellTiter-Glo ATP, 48 h; series mostly up to 45.8 µM; viability: at the top concentration
Procedure, shortened: as §1

SMILES	viability [%]	Potency
CC(=O)OCC1=C(C(=O)O)N2C(=O)[C@@H](N)[C@@H]2SC1	116	–
Cc1c(C(=O)c2cccc3ccccc23)c2cccc3c2n1[C@H](CN1CCOCC1)CO3	103	–
COC1=C[C@@H]2[C@@H]3Cc4ccc(OC)c(O)c4[C@]2(CCN3C)CC1=O	–	1.32 µM (active)
CC(C)[C@H]1C(=O)N[C@H](CO)Cc2c[nH]c3cccc(c23)N1C	96.7	–
CC(=O)O[C@@]12CO[C@H]1C[C@H](O)[C@@]1(C)C(=O)[C@H](O)C3=C(C)[C@@H](O)C[C@@](O)([C@@H](OC(=O)c4ccccc4)[C@@H]21)C3(C)C	–	0.526 µM (active)
C=C[C@@H]1CN2CCC1C[C@@H]2[C@@H](O)c1ccnc2ccccc12 (stereo not given in full)	–	23.5 µM (active)
C[C@]12CC[C@H]3[C@@H](CCC4=CC(=O)CC[C@@]43C)[C@H]1CC[C@H]2OC(=O)CCC1CCCC1	107	–
CCNC(=O)C[C@@H]1N=C(c2ccc(Cl)cc2)c2cc(OC)ccc2-n2c(C)nnc21	–	0.833 µM (active)
Cc1ccccc1-n1c(Cn2cnc3c(N)ncnc32)nc2cccc(C)c2c1=O	–	0.209 µM (active)
CN[C@@H]1Cc2cccc3[nH]c(=O)n(c23)C1	103	–
CC(=O)Nc1ccc(OC[C@](C)(O)C(=O)Nc2ccc([N+](=O)[O-])c(C(F)(F)F)c2)cc1	76	–
O=C1CCC[C@@H]2[C@H]3CCCN4CCC[C@@H](CN12)[C@@H]34	92.4	–
CC(C)N[C@@H]1CCn2c(=O)[nH]c3cccc(c32)[C@@H]1O	–	3.32 µM (active)
COc1ccc(N(C(=O)Oc2c(C)cccc2C)c2ccnc(Nc3ccc(N4CCN(C)CC4)cc3)n2)c(OC)c1	–	0.296 µM (active)
C[C@]12Cc3cn[nH]c3C[C@@H]1CC[C@@H]1[C@H]2CC[C@@]2(C)[C@H]1CC[C@]2(C)O	110	–
CCNC(=O)CC1N=C(c2ccc(Cl)cc2)c2cc(OC)ccc2-n2c(C)nnc21 (stereo not given)	–	5.9 µM (active)
O=C(N[C@@H](COc1ccc2[nH]c(=O)[nH]c2c1)c1ccccc1)c1cccn(Cc2ccc(F)c(F)c2)c1=O	–	5.26 µM (active)
Cc1ccccc1-n1c(Cn2ncc3c(N)ncnc32)nc2cccc(C)c2c1=O	–	0.296 µM (active)
C[C@]12COC(=O)C[C@@H]1CC[C@@H]1[C@H]2CC[C@@]2(C)[C@H]1CC[C@]2(C)O	125	–
O=S(=O)(CC1CS1)c1ccc(Oc2ccccc2)cc1 (stereo not given)	–	14.8 µM (active)
C=CCON=C(C[C@H]1O[C@@H]2O[C@]3(C)CC[C@@H]4[C@H](C)CC[C@@H]([C@H]1C)[C@@]24OO3)[C@H]1O[C@@H]2O[C@]3(C)CC[C@H]4[C@H](C)CC[C@@H]([C@@H]1C)[C@@]24OO3	–	0.418 µM (active)
c1cc2c(cc1[C@H]1OC[C@H]3[C@H]1CO[C@H]3c1ccc3c(c1)OCO3)OCO2	110	–
CC(C)(O)C(=O)Nc1ccc([N+](=O)[O-])c(C(F)(F)F)c1	–	8.33 µM (active)
Cc1nc(-c2ccc(-c3ccc(C(=O)N4CCc5cc6c(cc54)C4(CCN(C)CC4)CO6)cc3)c(C)c2)no1	120	–
Clc1ccccc1C(c1ccccc1)(c1ccccc1)n1cccn1	115	–
COc1ccc(C(=O)c2c(C)n(CCN3CCOCC3)c3cc(I)ccc23)cc1	–	7.43 µM (active)
N#C[C@H](O[C@@H]1O[C@H](CO[C@@H]2O[C@H](CO)[C@H](O)[C@H](O)[C@H]2O)[C@H](O)[C@H](O)[C@H]1O)c1ccccc1	–	23.5 µM (active)
CCOP(=O)(OCC)C(C)NC(=O)N(CCCl)N=O (stereo not given)	118	–
COC[C@H]1OC(=O)c2coc3c2[C@@]1(C)C1=C(C3=O)[C@@H]2CC[C@H](O)[C@@]2(C)C[C@@H]1OC(C)=O	–	2.09 µM (active)
